# Assay results reported in PubChem BioAssay (NCI).
# This is part of a sample that, as a whole, favours compounds with a hit. Of some 83,000 tested, about 20% had one in any assay.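 The test compound was applied at a single concentration to cells in 96-well plates for 48 hours, and percent growth was recorded.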 Unmarked numbers belong to inactive results. The source made the active and inactive calls. The calls were made as follows: active = growth percent below 10; inactive = the rest.
# System: SF-539 CNS
# Experiment: NCI-60 one-dose screen, 48 h (100 = growth as untreated, 0 = no growth, -100 = all killed)
# Conditions: 10 µM unless noted
row,Compound,growth
1,O=C1Nc2ccc(Br)cc2/C1=N\c1nnc(-c2ccc(Cl)cc2)o1,64.5%
2,C#C[C@]1(O)CC[C@H]2[C@@H]3CC=C4c5sc(Nc6cccc(C)n6)nc5CC[C@]4(C)[C@H]3CC[C@@]21C,-48.8% (active)
3,CS(=O)(=O)c1ccc2c(c1)c1c(n2Cc2ccc(Cl)cc2)CCCC1,81.1%
4,COc1ccc(-c2nnc(/N=C3/C(=O)Nc4ccc(Br)cc43)o2)cc1,97.9%
5,COc1ccc(S(=O)(=O)n2cc(C=O)c3ccccc32)c(OC)c1,78.6%
6,O=C1c2c(c3c4cccnc4[nH]c3c3ccc4ccccc4c23)C(=O)N1CCN1CCOCC1,55.6%
7,COc1ccc(NC2=C(Cl)C(=O)C(C)=C(C)C2=O)cc1,103%
8,COc1ccc(-c2cc(-c3ccc(Cl)cc3)nc3nc(N)nn23)cc1,95.5%
9,C#C[C@]1(O)CC[C@H]2[C@@H]3CC=C4c5sc(Nc6nc(C)cc(OC)n6)nc5CC[C@]4(C)[C@H]3CC[C@@]21C,-14.8% (active)
10,COc1ccc(/C=C/C(=O)c2nnn(-c3ccc(C(=O)O)cc3)c2C)cc1OC,91.7%
11,COc1cc(O)c2c(c1)/C=C/C[C@H](O)[C@H](O)C(=O)/C=C\C[C@H](C)OC2=O,-24.8% (active)
12,COc1ccccc1/C=C/C(=O)c1nnn(-c2ccc(C(=O)O)cc2)c1C,91.4%
13,O=S(=O)(Nc1ccc(C2CC2)cc1)c1ccc(-c2cnc(C3CC3)o2)cc1,62.9%
14,COc1cc(/C=N/Nc2ccnc3cc(Cl)ccc23)cc(OC)c1O,-85% (active)
15,COc1ccc(-c2nc(SCC(C)C)nc(N/N=C\c3cccc([N+](=O)[O-])c3)c2C#N)cc1,8.02% (active)
16,CCCCCCNC(=O)Oc1ccc(/C(=C(\C)c2ccc(OC)cc2)c2ccc(OCCN(C)C)cc2)cc1,45.3%
17,CCCCSc1nnc(-c2ccc(-c3ccc(Cl)cc3)nc2C)o1,98.1%
18,CC(C)c1nn(-c2ccccc2)c(N2CCCCC2)c1/C=N/NC(N)=S,88.7%
19,C#C[C@]1(O)CC[C@H]2[C@@H]3CC=C4c5sc(Nc6ccc(OC)nc6)nc5CC[C@]4(C)[C@H]3CC[C@@]21C,13.9%

row,Compound,growth
1,COc1cc(-c2noc(C[C@@H](NC(=O)OCc3ccccc3)C(C)C)n2)cc(OC)c1OC,102%
2,COc1ccc(-c2ccc3c4c(cccc24)C(=O)N(N2C(=O)c4cccc5cccc(c45)C2=O)C3=O)cc1,95.7%
3,Cc1nn(-c2ccc(Br)cc2)c2nc(CCl)[nH]c(=O)c12,77%
4,CN1CCN(c2ccc(C(=O)Nc3cccc(-c4cn(-c5ccc(S(N)(=O)=O)cc5)nn4)c3)cc2C(F)(F)F)CC1,46.2%
5,COc1ccc(Cn2cc3c(c2-c2ccccc2)CCCc2cnoc2-3)cc1[N+](=O)[O-],70.5%
6,NS(=O)(=O)Oc1ccc2nc(Nc3ccc(F)c(F)c3)ccc2c1,89.9%
7,O=C1c2c(c3c4cc(Br)ccc4[nH]c3c3ccc4ccccc4c23)C(=O)N1CCN1CCNCC1,87.1%
8,CC1CCN(S(=O)(=O)c2ncsc2-c2ccccc2)CC1,44.3%
9,O=C1NC(=O)c2c1c1c3ccccc3ccc1c1[nH]c3ccccc3c21,18.4%
10,COc1cc([C@H]2OC[C@H]3[C@@H]2CO[C@@H]3c2ccc(O)c(OC)c2)ccc1O,91.1%
11,CCN(CC)CCN1C(=O)c2c(c3c4cc(Br)ccc4[nH]c3c3ccc4ccccc4c23)C1=O,-96.9% (active)
12,CC(C)=CCC[C@](C)(O)[C@H]1CC[C@]2(C)[C@@H]1CC[C@@H]1[C@@]3(C)CCC(NC(=O)c4ccccc4C(=O)O)C(C)(C)[C@@H]3CC[C@]12C (stereo partly specified),89.3%
13,Clc1ccc(-c2csc(N/N=C/c3nc4ccccc4n3C3CC3)n2)cc1,99.4%
14,Cc1ccc(-c2csc(N/N=C/c3nc4ccccc4n3C3CC3)n2)cc1,66%
15,C#C[C@]1(O)CC[C@H]2[C@@H]3CC=C4c5sc(-c6ccccn6)nc5CC[C@]4(C)[C@H]3CC[C@@]21C,30.9%
16,O=C1c2c(c3c4cccnc4[nH]c3c3ccc4ccccc4c23)C(=O)N1CCN1CCNCC1,73.8%
17,O=C1c2c(c3c4cccnc4[nH]c3c3ccc4ccccc4c23)C(=O)N1CCN1CCCCC1,54.2%
18,COc1ccc(-c2nc(SCCC(C)C)nc(N/N=C\c3ccc(O)cc3)c2C#N)cc1,35.1%
19,CN(C)C(=O)C1=NC(CO)C(=O)N(c2ccc(Cl)cc2)N1 (stereo unspecified),95.8%

# System: UACC-257 melanoma
# Experiment: as above
# Conditions: 10 µM
row,Compound,growth
1,O=C1Nc2ccc(Br)cc2/C1=N\c1nnc(-c2ccc(Cl)cc2)o1,91.6%
2,C#C[C@]1(O)CC[C@H]2[C@@H]3CC=C4c5sc(Nc6cccc(C)n6)nc5CC[C@]4(C)[C@H]3CC[C@@]21C,-34.9% (active)
3,CS(=O)(=O)c1ccc2c(c1)c1c(n2Cc2ccc(Cl)cc2)CCCC1,92.1%
4,COc1ccc(-c2nnc(/N=C3/C(=O)Nc4ccc(Br)cc43)o2)cc1,106%
5,COc1ccc(S(=O)(=O)n2cc(C=O)c3ccccc32)c(OC)c1,82.5%
6,O=C1c2c(c3c4cccnc4[nH]c3c3ccc4ccccc4c23)C(=O)N1CCN1CCOCC1,84.1%
7,COc1ccc(NC2=C(Cl)C(=O)C(C)=C(C)C2=O)cc1,85.5%
8,COc1ccc(-c2cc(-c3ccc(Cl)cc3)nc3nc(N)nn23)cc1,109%
9,C#C[C@]1(O)CC[C@H]2[C@@H]3CC=C4c5sc(Nc6nc(C)cc(OC)n6)nc5CC[C@]4(C)[C@H]3CC[C@@]21C,46.1%
10,COc1ccc(/C=C/C(=O)c2nnn(-c3ccc(C(=O)O)cc3)c2C)cc1OC,97%
11,COc1cc(O)c2c(c1)/C=C/C[C@H](O)[C@H](O)C(=O)/C=C\C[C@H](C)OC2=O,-19.7% (active)
12,COc1ccccc1/C=C/C(=O)c1nnn(-c2ccc(C(=O)O)cc2)c1C,81.5%
13,O=S(=O)(Nc1ccc(C2CC2)cc1)c1ccc(-c2cnc(C3CC3)o2)cc1,79.8%
14,COc1cc(/C=N/Nc2ccnc3cc(Cl)ccc23)cc(OC)c1O,112%
15,COc1ccc(-c2nc(SCC(C)C)nc(N/N=C\c3cccc([N+](=O)[O-])c3)c2C#N)cc1,89%
16,CCCCCCNC(=O)Oc1ccc(/C(=C(\C)c2ccc(OC)cc2)c2ccc(OCCN(C)C)cc2)cc1,9.83% (active)
17,CCCCSc1nnc(-c2ccc(-c3ccc(Cl)cc3)nc2C)o1,106%
18,CC(C)c1nn(-c2ccccc2)c(N2CCCCC2)c1/C=N/NC(N)=S,106%
19,C#C[C@]1(O)CC[C@H]2[C@@H]3CC=C4c5sc(Nc6ccc(OC)nc6)nc5CC[C@]4(C)[C@H]3CC[C@@]21C,89%

row,Compound,growth
1,COc1cc(-c2noc(C[C@@H](NC(=O)OCc3ccccc3)C(C)C)n2)cc(OC)c1OC,98.5%
2,COc1ccc(-c2ccc3c4c(cccc24)C(=O)N(N2C(=O)c4cccc5cccc(c45)C2=O)C3=O)cc1,105%
3,Cc1nn(-c2ccc(Br)cc2)c2nc(CCl)[nH]c(=O)c12,101%
4,CN1CCN(c2ccc(C(=O)Nc3cccc(-c4cn(-c5ccc(S(N)(=O)=O)cc5)nn4)c3)cc2C(F)(F)F)CC1,95.8%
5,COc1ccc(Cn2cc3c(c2-c2ccccc2)CCCc2cnoc2-3)cc1[N+](=O)[O-],75.3%
6,NS(=O)(=O)Oc1ccc2nc(Nc3ccc(F)c(F)c3)ccc2c1,104%
7,O=C1c2c(c3c4cc(Br)ccc4[nH]c3c3ccc4ccccc4c23)C(=O)N1CCN1CCNCC1,98.3%
8,CC1CCN(S(=O)(=O)c2ncsc2-c2ccccc2)CC1,106%
9,O=C1NC(=O)c2c1c1c3ccccc3ccc1c1[nH]c3ccccc3c21,44.1%
10,COc1cc([C@H]2OC[C@H]3[C@@H]2CO[C@@H]3c2ccc(O)c(OC)c2)ccc1O,113%
11,CCN(CC)CCN1C(=O)c2c(c3c4cc(Br)ccc4[nH]c3c3ccc4ccccc4c23)C1=O,103%
12,CC(C)=CCC[C@](C)(O)[C@H]1CC[C@]2(C)[C@@H]1CC[C@@H]1[C@@]3(C)CCC(NC(=O)c4ccccc4C(=O)O)C(C)(C)[C@@H]3CC[C@]12C (stereo partly specified),30.5%
13,Clc1ccc(-c2csc(N/N=C/c3nc4ccccc4n3C3CC3)n2)cc1,91%
14,Cc1ccc(-c2csc(N/N=C/c3nc4ccccc4n3C3CC3)n2)cc1,79.7%
15,C#C[C@]1(O)CC[C@H]2[C@@H]3CC=C4c5sc(-c6ccccn6)nc5CC[C@]4(C)[C@H]3CC[C@@]21C,70.5%
16,O=C1c2c(c3c4cccnc4[nH]c3c3ccc4ccccc4c23)C(=O)N1CCN1CCNCC1,106%
17,O=C1c2c(c3c4cccnc4[nH]c3c3ccc4ccccc4c23)C(=O)N1CCN1CCCCC1,94%
18,COc1ccc(-c2nc(SCCC(C)C)nc(N/N=C\c3ccc(O)cc3)c2C#N)cc1,111%
19,CN(C)C(=O)C1=NC(CO)C(=O)N(c2ccc(Cl)cc2)N1 (stereo unspecified),107%
